Source: PubChem
Neddyl block: inhibitors of cullin neddylation, primary screen, biochemical, TR-FRET, uHTS, NAE and Ubc12 | calls only at 25 µM | NEDD8-conjugating enzyme Ubc12 (Homo sapiens) + NEDD8-activating enzyme E1 regulatory … | AID 651699, 2012 | hit rate 0.58% among 360,000; in the data active means inhibition above about 36%
UHRF1 MBD2 ctr: UHRF1 methylated DNA binding inhibitors, primary screen, counter-screen for MBD2 inhibitor project, biochemical, TR-FRET, human UHRF1, single concentration; E3 ubiquitin-protein ligase UHRF1 (Homo sapiens), Q96T88; UHRF1 binding to methylated oligo; inhibition, % at 4.4 µM; hit rate 0.75% among 370,000; AID 687016, 2013; in the data active means inhibition above about 21%;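 further: UHRF1 SRA domain binding a hemimethylated CpG hairpin DNA probe; 0% = median of test compound wells and 100% = reference inhibitor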
MBD2 inh: inhibitors of MBD2 binding to methylated DNA, primary screen, biochemical, TR-FRET, DNA-binding domain, human | MBD2 binding to methylated oligonucleotide | inhibition, % at 4.4 µM | hit rate 0.31% among 370,000; in the data active means inhibition above about 13%
Target sequence (Q9UBB5 whole entry, looked up, the tested form may be a part): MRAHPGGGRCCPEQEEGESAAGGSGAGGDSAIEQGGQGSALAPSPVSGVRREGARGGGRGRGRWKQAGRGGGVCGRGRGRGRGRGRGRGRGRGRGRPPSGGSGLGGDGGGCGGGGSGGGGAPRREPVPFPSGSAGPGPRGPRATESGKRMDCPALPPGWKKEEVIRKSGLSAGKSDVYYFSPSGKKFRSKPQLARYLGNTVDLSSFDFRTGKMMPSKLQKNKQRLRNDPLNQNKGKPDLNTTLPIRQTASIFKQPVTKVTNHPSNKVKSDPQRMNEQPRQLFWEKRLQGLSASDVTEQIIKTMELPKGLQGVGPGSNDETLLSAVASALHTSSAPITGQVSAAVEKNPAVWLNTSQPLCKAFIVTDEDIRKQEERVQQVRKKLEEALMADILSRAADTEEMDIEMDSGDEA
proKLK7 act: proKLK7 zymogen activators, primary screen, biochemical, fluorescence intensity | purified proKLK7, EDANS-DABCYL substrate fluorescence; 100% is mature enzyme control, 0% vehicle | activation, % at 7 µM | hit rate 0.9% among 370,000 | AID 652039, 2013;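 active means activation above the mean of all tested compounds plus 3 SD, computed per campaign excluding outliers beyond control limits, cut at about 13% in these data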
Target sequence (P49862 whole entry, looked up): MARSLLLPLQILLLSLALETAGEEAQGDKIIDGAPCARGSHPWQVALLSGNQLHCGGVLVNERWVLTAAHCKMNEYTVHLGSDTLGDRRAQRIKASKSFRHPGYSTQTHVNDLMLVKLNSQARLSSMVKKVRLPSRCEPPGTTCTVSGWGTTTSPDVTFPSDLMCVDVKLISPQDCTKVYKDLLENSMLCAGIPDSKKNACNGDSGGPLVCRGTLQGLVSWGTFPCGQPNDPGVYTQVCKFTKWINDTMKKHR
Rin1 Abl inh: inhibitors of Rin1-Abl protein binding, primary screen, biochemical, TR-FRET | AID 588664, 2011 | hit rate 0.4% among 360,000 | Tyrosine-protein kinase ABL1 (Homo sapiens) + Ras and Rab interactor 1 (Homo sapiens), … | inhibition, % at 7.35 µM; in the data active means inhibition above about 5%, passing the limit was not always enough
LEDGF integ inh: blockers of LEDGF/p75-dependent integrase strand transfer – biochemical, TR-FRET, high throughput, primary screen; hit rate 0.64% among 370,000; HIV-1 integrase (with human LEDGF/p75); AID 743269, 2014; TR-FRET IN-LEDGF/p75 DNA integration, Eu/Cy5; inhibition, % at 3.7 µM;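 active means inhibition above the screen-wide mean plus 3 SD, cut at about 13% in these data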;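 further: signal is the Cy5 over europium emission ratio at 671 and 618 nm; 0% = plate median of compound wells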
Rin1-Abl confirm: Rin1-Abl binding inhibitor retest, confirmation, biochemical, TR-FRET. AID 602124, 2011. inhibition, % at 7.35 µM. hit rate 49% among 1,300. shares compounds with Rin1 Abl inh. purified proteins
GFP quencher: GFP fluorescence inhibitors and quenchers, artefact control for Rin1-Abl interaction inhibitor project, biochemical; shares compounds with Rin1 Abl inh; inhibitors/quenchers counterscreen; inhibition, % at 6.75 µM; hit rate 8.5% among 1,300; AID 602125, 2011;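 further: ABL1-eGFP fusion protein alone without its partner RIN1-SBP; 0% = protein with vehicle and 100% = wells lacking protein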
GFP quench DR: GFP fluorescence inhibitors and quenchers, dose response, artefact control for Rin1-Abl interaction inhibitor project, biochemical; shares compounds with Rin1 Abl inh; GFP fluorescence interference/quenching counterscreen; IC50, µM; 230 tested, under 10 active; call rule not given here;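 further: ABL1-eGFP fusion protein alone without its RIN1 binding partner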
* hit, by the source's call; i = inactive; x = no result shown; ! = not active in a repeat. In the library only some 3.1% were active in any assay of this set; here they are far more common. Unless noted, no stated cut-off is given here; in the data, active means inhibition above about 6.5%; inactive means the rest.

SMILES	Neddyl block	UHRF1 MBD2 ctr	MBD2 inh	proKLK7 act	Rin1 Abl inh	LEDGF integ inh	Rin1-Abl confirm	GFP quencher	others
O=C(O)c1cccc2c1NC(C(=O)O)C1CC(Sc3ccccc3[N+](=O)[O-])C(Cl)C21 (stereo unspecified)	i	62.1*	20.6*	-1.0	10.8*	52.3*	4.7	20.3*
CN1C(=O)[C@@]23C[C@]4(c5c[nH]c6ccccc56)c5ccccc5N(S(=O)(=O)c5ccccc5)[C@@H]4N2C(=O)[C@@H]1SS3	x	-19.9	-0.8	x	x	0.7	x	x
C=CCN1CCc2cccc3c2[C@H]1Cc1ccc(O)c(O)c1-3	i	3.8	0.7	-18.7	8.5*	2.3	7.1*	11.2*
COc1ccc(C(c2nnnn2-c2ccc3c(c2)OCCO3)N2CCC(n3c(=O)[nH]c4ccccc43)CC2)cc1 (stereo unspecified)	i	-2.2	-3.1	1.5	6.9	-3.4	x	x
CCOC(=O)c1ccc(NC(=O)NC2CC3CCC(C2)N3)cc1 (stereo unspecified)	i	-0.2	-4.2	0.8	18.4*	-0.1	25.9*	0.0	GFP quench DR=>67.5
CC1=C(C)CN2CC(C#N)=C(N)C2C1 (stereo unspecified)	i	x	x	x	3.2	x	x	x
COCCCn1c(N)c(C(=O)NCCC(C)C)c2nc3ccccc3nc21	x	6.9	2.7	-33.2	22.0*	7.9	1.5	-0.6
O=C(NC1CCCCC1)Oc1cc2oc(=O)sc2cc1Cl	i	6.0	7.9	-0.5	6.3*	0.4	-1.0	-1.8
CCc1nnc(NC(=O)CCc2nc(C3=CCN(C)CC3)no2)s1	i	1.5	1.2	0.2	63.1*	4.7	62.2*	2.2	GFP quench DR=>67.5
CN(C)[C@@H]1C(=O)C(C(N)=O)=C(O)[C@@]2(O)C(=O)C3=C(O)c4c(O)cccc4[C@@](C)(O)[C@H]3[C@H](O)[C@@H]12	i	66.5*	35.0*	-3.8	15.6*	60.6*	2.5	6.5
CCOC(=O)[C@]12Cc3cc(C)ccc3[C@H]1N(C1CCCCC1)C(=O)c1cc(OC)ccc12	i	2.8	5.1	0.0	x	1.4	x	x
CCc1cc(OC)c(CCN)cc1OC	x	-3.5	-2.1	0.8	x	-2.6	x	x
Cc1nc2nc(C)n(CCN3CCOCC3)c(=O)c2c(-c2cccc([N+](=O)[O-])c2)c1C(=O)CCCCCCCCCCN1CCC(c2ccccc2)(c2ccccc2)CC1	i	0.5	-6.2	0.2	61.3*	-2.8	68.7*	0.6	GFP quench DR=>67.5
COc1ccc(-n2nnnc2C(CCSC)N2CCC(n3c(=O)[nH]c4ccccc43)CC2)cc1 (stereo unspecified)	i	-0.2	-6.9	-0.3	12.6*	-2.0	8.2*	-1.4
C[C@]12CCC3C(C(=O)C[C@H]4C[C@@H](O)CC[C@]34C)C1CCC2=O (stereo partly specified)	i	2.3	2.0	0.3	21.0*	-3.0	20.5*	-1.3	GFP quench DR=>67.5
Oc1ccc(/C=N/NP(=S)(c2ccccc2)c2ccccc2)c(O)c1O	i	-3.1	-5.0	0.5	16.3*	-1.8	9.0*	5.3
Oc1ccc2c3c1O[C@H]1[C@@H](O)CC[C@@]4(O)[C@@H](C2)N(CC2CCC2)CC[C@]314	i	0.1	-1.9	0.0	11.2*!	3.6	-1.6	-1.5
CCCCn1c(N)c(C(=O)OCCOC)c2nc3ccccc3nc21	x	-0.1	-5.6	-0.4	-5.8	4.1	x	x
Clc1ccc([C@H]2CC3CCC2N3)cn1 (stereo partly specified)	x	5.6	1.8	0.3	x	-2.5	x	x
CCn1nc(/C=C/c2ccccc2)nc2c(=O)n(C)c(=O)nc1-2	i	7.4	5.4	0.6	25.8*	-35.2	39.6*	2.0	GFP quench DR=>67.5
COc1ccc2nc(NC(=O)CCc3nc(C4=CCN(C)CC4)no3)sc2c1	i	x	x	x	75.2*	x	80.0*	-0.8	GFP quench DR=>67.5
C=CCN1CC[C@]23c4c5ccc(O)c4O[C@H]2C(=O)CC[C@@]3(O)[C@H]1C5	i	-0.1	-5.9	0.2	0.7	-0.3	x	x
O=c1[nH]c2ccccc2n1C1CCN(C(c2ccnc3ccccc23)c2nnnn2-c2ccc3c(c2)OCCO3)CC1 (stereo unspecified)	i	0.5	0.1	-0.1	44.8*	2.0	32.2*	-0.4	GFP quench DR=>67.5
O=C1C2CC(CN3CCCCC23)C2CCCCN12 (stereo unspecified)	i	0.9	-2.1	-0.9	3.3	-3.9	x	x
COc1ccc(C(=O)C2CCCN(Cc3cnc(C)s3)C2)c(OC)c1 (stereo unspecified)	i	1.5	-3.4	0.8	9.9*	6.0	-1.1	0.4
SMILES	Neddyl block	UHRF1 MBD2 ctr	MBD2 inh	proKLK7 act	Rin1 Abl inh	LEDGF integ inh	Rin1-Abl confirm	GFP quencher	others
Oc1ccccc1/C=N/NP(=S)(c1ccccc1)c1ccccc1	i	5.8	2.1	-0.1	0.8	-6.6	x	x
O=C1NC2NC(=O)N([N+](=O)[O-])C2N1 (stereo unspecified)	i	-1.3	-6.0	-0.1	8.7*	-7.2	8.6*	-0.4
COc1ccc(-n2c(/C=C/c3ccc(O)cc3)nc3ccccc3c2=O)cc1	i	-0.4	-2.8	-0.3	-3.0	-3.3	x	x
O=[N+]([O-])c1ccc(NCCCN2CCOCC2)nc1	i	1.6	-0.2	0.5	-0.8	1.0	x	x
C[C@]12CCC3[C@@H](CC[C@H]4C[C@@H](O)CC[C@]34C)C1CCC2=O (stereo partly specified)	i	0.5	-0.8	-0.7	2.4	1.8	x	x
CC(C)(C)n1nnnc1C(c1cc2ccccc2o1)N1CCC2(CC1)C(=O)NCN2c1ccccc1 (stereo unspecified)	i	-0.6	-0.5	0.9	5.2	3.0	x	x
CC(C)C(NC(=O)OCc1ccccc1)P(=O)(Oc1ccccc1)Oc1ccccc1 (stereo unspecified)	x	-2.2	1.5	-0.1	x	-4.2	x	x
